From the supplement of paper PMC10127200
Structures can show the parent of a compound that is named as a salt.

Columns and labels:
Assay in all cases: Euclidean distance of Cell Painting phenotypic profile (signed KS, 77 features) to DMSO centroid (dimensionless distance); 5 or 10 uM (library dependent); higher = stronger phenotypic change vs DMSO (phenoactivity)
Settings in all cases: 48 h
786-O = tested on: 786-O
In short: (§1)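 Stained cells were imaged confocally at 20X with 9 fields per well, after 48 h of exposure to library compounds at 10 or 5 uM (set by library; 0.1% DMSO final). The cells were five cancer lines and a healthy fibroblast line. From the images, Harmony extracted 77 features, each expressed as a signed Kolmogorov-Smirnov statistic relative to same-plate vehicle wells. Phenoactivity is measured as Euclidean distance to the median vehicle profile, using plate-position-corrected, correlation-weighted profiles averaged across replicates at the top dose.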

A549 = tested on: A549
In short: as §1

DU145 = tested on: DU145
In short: as §1

FB = tested on: FB
In short: as §1

HEPG2 = tested on: HEPG2
In short: as §1

OVCAR4 = tested on: OVCAR4
In short: as §1

Row | SMILES | Euclidean distance (786-O) | Euclidean distance (A549) | Euclidean distance (DU145) | Euclidean distance (FB) | Euclidean distance (HEPG2) | Euclidean distance (OVCAR4)
1 | COC1=C(OC)C(=O)C(CCCCCCCCCCO)=C(C)C1=O [Idebenone] | 1.45 | 0.641 | 0.677 | 1.22 | 1.05 | 0.744
2 | OCCN1CCN(CC/C=C2/c3ccccc3Sc3ccc(C(F)(F)F)cc32)CC1 [Flupenthixol dihydrochloride] | 1.63 | 2.21 | 1.71 | 2.52 | 2.68 | 2.01
3 | O=c1cc(-c2cccc3c2Sc2ccccc2S3)oc(N2CCOCC2)c1 | 0.999 | 0.525 | 0.839 | 1.33 | 1.72 | 1.14
4 | CCn1cc(C(=O)O)c(=O)c2cc(F)c(N3CCNC(C)C3)c(F)c21 (configuration not stated) [Lomefloxacin HCl] | 0.907 | 0.839 | 0.681 | 0.822 | 0.796 | 0.657
5 | CCCN(CCC)C(=O)C1=Cc2ccc(-c3ccc(C(=O)N4CCCC4)cc3)cc2N=C(N)C1 [Motolimod (VTX-2337)] | 1.67 | 2.04 | 1.35 | 1.27 | 2.18 | 2.2
6 | Nc1ncn([C@@H]2O[C@H](CO)[C@@H](O)[C@H]2O)c(=O)n1 [Azacitidine] | 1.87 | 1.89 | 1.92 | 2.79 | 1.69 | 1.33
7 | O=[N+]([O-])c1ccc(O)c2ncccc12 [Nitroxoline] | 2.71 | 2.74 | 1.76 | 1.94 | 1.71 | 2.24
8 | C[C@H](NC(=O)/C(C#N)=C/c1cccc(Br)n1)c1ccccc1 | 3.27 | 3.07 | 3.01 | 3.17 | 2.6 | 2.17
9 | C[C@]12CC[C@@H]3c4ccc(OC(=O)c5ccccc5)cc4CC[C@H]3[C@@H]1CC[C@@H]2O [Estradiol Benzoate] | 0.619 | 0.854 | 0.933 | 1.35 | 0.557 | 1.01
10 | CC1=C(C(=O)OC2CCCCC2)C(c2ccc([N+](=O)[O-])cc2)C2=C(CC(C)(C)CC2=O)N1 (configuration not stated) | 2.98 | 3.4 | 1.52 | 2.71 | 2.03 | 2.99
11 | COc1ccc(-c2coc3cc(O)ccc3c2=O)cc1 [Formononetin] | 0.921 | 0.857 | 0.599 | 1.07 | 0.662 | 1.13
12 | Cc1cccc(-c2nn3c(c2-c2ccnc4ccc(C(N)=O)cc24)CCC3)n1 | 1.39 | 1.06 | 0.926 | 1.47 | 1.04 | 1.18
13 | C[C@]12CC[C@@H]3c4ccc(O)cc4CC[C@H]3[C@@H]1CC[C@@H]2O [Estradiol] | 1.17 | 0.515 | 2.36 | 1.1 | 0.515 | 1.04
14 | Clc1ccc(C(Cn2ccnc2)OCc2csc3c(Cl)cccc23)c(Cl)c1 (configuration not stated) [Sertaconazole nitrate] | 1.47 | 1.42 | 1.2 | 1.26 | 0.627 | 1.61
15 | NC(=O)c1cccc(-c2cccc(OC(=O)NC3CCCCC3)c2)c1 | 0.656 | 0.944 | 0.753 | 0.99 | 1.61 | 1.17
16 | Cc1ccc(S(=O)(=O)n2c(N)nc3ccccc32)cc1 [ML130 (Nodinitib-1)] | 0.771 | 1.13 | 0.862 | 0.77 | 1.18 | 0.774
17 | O=C(/C=C\n1cnc(-c2cc(C(F)(F)F)cc(C(F)(F)F)c2)n1)N1CC(F)(F)C1 | 3.83 | 3.69 | 3.2 | 2.48 | 3.62 | 4
18 | CCCC(=O)O[C@]1(C(=O)CCl)[C@H](C)C[C@@H]2[C@@H]3CCC4=CC(=O)C=C[C@]4(C)[C@]3(F)C(=O)C[C@@]21C [clobetasone butyrate] | 1.53 | 2.42 | 3.28 | 1.92 | 1.73 | 2.23
19 | CC(C)(C)C#Cc1cc(N(C(=O)[C@H]2CC[C@H](C)CC2)[C@H]2CC[C@H](O)CC2)c(C(=O)O)s1 [VX-222 (VCH-222. Lomibuvir)] | 0.681 | 0.474 | 1.14 | 0.678 | 2.05 | 0.601

Row | SMILES | Euclidean distance (786-O) | Euclidean distance (A549) | Euclidean distance (DU145) | Euclidean distance (FB) | Euclidean distance (HEPG2) | Euclidean distance (OVCAR4)
20 | C/C(=C\C(=O)OCCCCCCCCC(=O)O)C[C@@H]1OC[C@H](C[C@@H]2O[C@H]2[C@@H](C)[C@H](C)O)[C@@H](O)[C@H]1O [Mupirocin calcium] | 1.28 | 0.948 | 1.83 | 0.82 | 0.518 | 1.26
21 | CN1CCN(c2nc(C3=C(c4c[nH]c5ccccc45)C(=O)NC3=O)c3ccccc3n2)CC1 [Sotrastaurin] | 2.18 | 1.58 | 1.36 | 2.47 | 1.37 | 1.2
22 | CCC(=O)c1c(O)cc(O)cc1O [Flopropione] | 1.34 | 0.879 | 1.2 | 1.39 | 0.447 | 1.04
23 | C=C1/C(=C\C=C2/CCC[C@]3(C)[C@@H]([C@H](C)CCCC(C)C)CC[C@@H]23)C[C@@H](O)C[C@@H]1O [Alfacalcidol] | 2.68 | 1.49 | 6.28 | 1.73 | 0.811 | 1.5
24 | C=C1/C(=C\C=C2/CCC[C@]3(C)[C@@H]([C@H](C)/C=C/[C@@H](O)C4CC4)CC[C@@H]23)C[C@@H](O)C[C@@H]1O [Calcipotriene] | 0.625 | 1.01 | 0.941 | 2.13 | 0.91 | 1.51
25 | N=C1CCCN1Cc1[nH]c(=O)[nH]c(=O)c1Cl [Tipiracil hydrochloride] | 1.02 | 0.947 | 0.925 | 1.05 | 0.343 | 0.676
26 | CC(S)C(=O)NCC(=O)O (configuration not stated) [Tiopronin] | 1.57 | 0.822 | 1.09 | 0.869 | 2.07 | 1.32
27 | COc1cc(OC2CCN(C)CC2)ccc1Nc1ncc2c(n1)n(C1CCCC1)c(=O)n2C | 1.53 | 2.28 | 1.39 | 2.84 | 1.78 | 1.83
28 | Cn1c(=O)n(-c2ccc(C(C)(C)C#N)cc2)c2c3cc(-c4cnc5ccccc5c4)ccc3ncc21 [BEZ235 (NVP-BEZ235. Dactolisib)] | 3.77 | 3.79 | 1.66 | 2.82 | 0.961 | 4.78
29 | NC(=O)c1ccc(-c2nc(-c3ccccn3)c(-c3ccc4c(c3)OCO4)[nH]2)cc1 | 1.59 | 2.49 | 1.48 | 1.91 | 2.52 | 2.61
30 | NS(=O)(=O)c1cc(Cl)c(Cl)c(S(N)(=O)=O)c1 [Dichlorphenamide] | 0.93 | 0.762 | 0.774 | 0.872 | 0.87 | 1.01
31 | CCC[C@H](N[C@H]1CCc2cc(F)cc(F)c2C1)C(=O)Nc1cn(C(C)(C)CNCC(C)(C)C)cn1 | 1.07 | 1.25 | 0.825 | 0.705 | 1.07 | 2.26
32 | FC(F)(F)c1ccc(CNc2ccc(Cc3c[nH]c4ncc(Cl)cc34)cn2)cn1 [Pexidartinib (PLX3397)] | 1.31 | 1.41 | 1.04 | 1.53 | 2.18 | 1
33 | Cc1ccc(Nc2nccc(N(C)c3ccc4c(C)n(C)nc4c3)n2)cc1S(N)(=O)=O [Pazopanib] | 2.13 | 1.89 | 2.31 | 2.44 | 1.94 | 1.78
34 | NC1=N[C@@]2(c3cc(NC(=O)c4ccc(F)cn4)ccc3F)COC[C@H]2CS1 | 1.08 | 1.29 | 1.47 | 1.04 | 0.861 | 1.05
35 | Cc1cc(NS(=O)(=O)c2ccc(N)cc2)no1 [Sulfamethoxazole] | 1.58 | 0.797 | 0.847 | 1.02 | 0.562 | 0.86
36 | Nc1ccc(S(=O)(=O)Nc2ncccn2)cc1 [Sulfadiazine] | 1.39 | 0.735 | 1.5 | 1.03 | 2.25 | 1.43
37 | CNC[C@H](O)c1ccc(O)c(O)c1 [Epinephrine bitartrate] | 0.553 | 0.655 | 0.818 | 0.827 | 0.637 | 0.577
